Results on 4 compounds are retold here after PubChem BioAssay (EPA / NIEHS).

Common to all, as to conditions: mRNA level, 48 h; actives raise or lower the signal
Read-out in experiment [1]: Insulin-like growth factor-binding protein 1 (IGFBP1), IGFBP1 (gene 3484)
Briefly: LTEA_HepaRG_IGFBP1: Life Technologies and Expression Analysis (LTEA) Assay for Insulin-like growth factor-binding protein 1 (IGFBP1) using HepaRG (AID 2283508). A digest of the protocol: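 Differentiated human HepaRG cells in serum-free induction medium were exposed in duplicate for 48 h to eight concentrations, top 100 uM with half-log dilutions, in 0.5% DMSO. Transcript levels came from qRT-PCR normalised to ACTB, GAPDH and POLR2A, fitted bidirectionally against DMSO.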

Read-out in experiment [2]: Interleukin 6 (IL6), IL6 (gene 3569)
Briefly: LTEA_HepaRG_IL6: Life Technologies and Expression Analysis (LTEA) Assay for Interleukin 6 (IL6) using HepaRG (AID 2283509). A digest of the protocol: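 HepaRG cells exposed in duplicate for 48 h to eight half-log concentrations, top 100 uM, in 0.5% DMSO serum-free induction medium. mRNA measured by qRT-PCR, normalized to ACTB, GAPDH and POLR2A. Bidirectional fit versus DMSO.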

Read-out in experiment [3]: Interleukin 6 Receptor (IL6R), IL6R (gene 3570)
The experiment can be described thus: LTEA_HepaRG_IL6R: Life Technologies and Expression Analysis (LTEA) Assay for Interleukin 6 Receptor (IL6R) using HepaRG (AID 2283510).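 For AC50: TaqMan qRT-PCR signal normalized to ACTB GAPDH and POLR2A housekeeping genes.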 A digest of the protocol:
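Concentration-response in human liver HepaRG cells: eight concentrations from 100 uM downward by half-logs, 48 h exposure, 0.5% DMSO vehicle. IL6R mRNA change measured by qRT-PCR and fitted in both directions relative to vehicle.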

Read-out in experiment [4]: Potassium channel subfamily K member 1 (KCNK1), KCNK1 (gene 3775)
Briefly: LTEA_HepaRG_KCNK1: Life Technologies and Expression Analysis (LTEA) Assay for Potassium channel subfamily K member 1 (KCNK1) using HepaRG (AID 2283511). A digest of the protocol: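 Differentiated HepaRG cells, 48 h exposure in serum-free induction medium with 0.5% DMSO; 8 concentrations, half-log from 100 uM, duplicate. KCNK1 mRNA by qRT-PCR, normalized to ACTB, GAPDH, POLR2A; bidirectional fit vs DMSO.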

Read-out in experiment [5]: Keratin 19 (KRT19), KRT19 (gene 3880)
Briefly: LTEA_HepaRG_KRT19: Life Technologies and Expression Analysis (LTEA) Assay for Keratin 19 (KRT19) using HepaRG (AID 2283512). The method in brief: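 Differentiated human HepaRG cells, plated 48 h, were exposed in duplicate for 48 h in serum-free induction medium to eight half-log concentrations up to 100 uM in 0.5% DMSO. KRT19 mRNA was quantified by qRT-PCR, normalized to ACTB, GAPDH and POLR2A, and fitted bidirectionally versus DMSO.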

Read-out in experiment [6]: JUN Transcription Factor, JUN (gene 3725)
The experiment can be described thus: LTEA_HepaRG_JUN: Life Technologies and Expression Analysis (LTEA) Assay for JUN Transcription Factor using HepaRG (AID 2283513). A digest of the protocol:
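Human HepaRG liver cells receive test chemicals in 0.5% DMSO for 48 h across an eight-point range topping at 100 uM. Expression changes in JUN are scored in both directions against the DMSO vehicle.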

Read-out in experiment [7]: Lipase C (LIPC), LIPC (gene 3990)
Briefly: LTEA_HepaRG_LIPC: Life Technologies and Expression Analysis (LTEA) Assay for Lipase C (LIPC) using HepaRG (AID 2283514). The method in brief:
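HepaRG cells, 48 h after plating, treated in duplicate for 48 h in serum-free induction medium over 8 half-log concentrations from 100 uM, 0.5% DMSO. LIPC mRNA by TaqMan qRT-PCR normalized to ACTB/GAPDH/POLR2A; bidirectional fit versus DMSO.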

Read-out in experiment [8]: Lipoprotein lipase (LPL), LPL (gene 4023)
The experiment can be described thus: LTEA_HepaRG_LPL: Life Technologies and Expression Analysis (LTEA) Assay for Lipoprotein lipase (LPL) using HepaRG (AID 2283515). The method in brief: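 Differentiated HepaRG cells, plated 48 h, then exposed 48 h in serum-free induction medium to 8 concentrations (top 100 uM, half-log steps) in 0.5% DMSO, duplicate. LPL mRNA measured by qRT-PCR, normalized to ACTB, GAPDH and POLR2A.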

Read-out in experiment [9]: MicroRNA 122 (MIR122), gene 406906
The experiment can be described thus: LTEA_HepaRG_MIR122: Life Technologies and Expression Analysis (LTEA) Assay for MicroRNA 122 (MIR122) using HepaRG (AID 2283516). Note: the transcript read is the microRNA miR-122. The method in brief: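 HepaRG, 48 h exposure, 8-pt half-log from 100 uM, 0.5% DMSO; TaqMan qRT-PCR; bidirectional fit vs DMSO.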

Read-out in experiment [10]: matrix metalloproteinase-10 (MMP10), MMP10 (gene 4319)
Briefly: LTEA_HepaRG_MMP10: Life Technologies and Expression Analysis (LTEA) Assay for matrix metalloproteinase-10 (MMP10) using HepaRG (AID 2283517). The method in brief:
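Differentiated HepaRG cells in serum-free induction medium exposed 48 h in duplicate to 8-point half-log series up to 100 uM in 0.5% DMSO. mRNA quantified by qRT-PCR, normalised to ACTB, GAPDH, POLR2A; bidirectional fit versus DMSO.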

Read-out in experiment [11]: MYC, MYC (gene 4609)
Briefly: LTEA_HepaRG_MYC: Life Technologies and Expression Analysis (LTEA) Assay for MYC using HepaRG (AID 2283518). A digest of the protocol: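 Differentiated human HepaRG cells, plated 48 h then switched to serum-free induction medium, were exposed in duplicate for 48 h to 8-point half-log series up to 100 uM in 0.5% DMSO. MYC mRNA measured by qRT-PCR, normalized to ACTB/GAPDH/POLR2A.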

Read-out in experiment [12]: matrix metalloproteinase-3 (MMP3), MMP3 (gene 4314)
The experiment can be described thus: LTEA_HepaRG_MMP3: Life Technologies and Expression Analysis (LTEA) Assay for matrix metalloproteinase-3 (MMP3) using HepaRG (AID 2283519). The method in brief:
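HepaRG cells (~100,000/well) in serum-free induction medium were dosed in duplicate for 48 h with an 8-point half-log series from 100 uM, 0.5% DMSO. MMP3 mRNA was quantified by Fluidigm TaqMan qRT-PCR, normalized to three housekeeping genes.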

Read-out in experiment [13]: Paternally Expressed 10 (PEG10), PEG10 (gene 23089)
Briefly: LTEA_HepaRG_PEG10: Life Technologies and Expression Analysis (LTEA) Assay for Paternally Expressed 10 (PEG10) using HepaRG (AID 2283520).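 For AC50: PEG10 transcript by qRT-PCR normalised to ACTB GAPDH and POLR2A.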 A digest of the protocol: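 Chemicals tested on HepaRG cells for 48 h, highest concentration 100 uM. PEG10 expression assessed by qRT-PCR relative to DMSO control.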

Read-out in experiment [14]: Nuclear factor NF-kappa-B p105 subunit (Homo sapiens) (UniProt P19838)
Briefly: LTEA_HepaRG_NFKB1: Life Technologies and Expression Analysis (LTEA) Assay for Nuclear Factor Kappa B Subunit 1 (NFKB1) using HepaRG (AID 2283521). The method in brief:
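Differentiated human HepaRG cells were exposed for 48 h in serum-free induction medium to eight concentrations (top 100 uM, half-log steps, 0.5% DMSO), in duplicate. NFKB1 mRNA was measured by TaqMan qRT-PCR, normalized to ACTB/GAPDH/POLR2A, and fitted bidirectionally against DMSO.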

Read-out in experiment [15]: Protein phosphatase 2A (PPP2R4), PTPA (gene 5524)
Briefly: LTEA_HepaRG_PPP2R4: Life Technologies and Expression Analysis (LTEA) Assay for Protein phosphatase 2A (PPP2R4) using HepaRG (AID 2283522). The method in brief: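 Gene-expression endpoint in HepaRG hepatic cells: 48 h treatment across eight half-log concentrations up to 100 uM in 0.5% DMSO. PPP2R4 mRNA by qRT-PCR, normalized to three endogenous control genes.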

Read-out in experiment [16]: Phosphatase and tensin (PTEN), PTEN (gene 5728)
The experiment can be described thus: LTEA_HepaRG_PTEN: Life Technologies and Expression Analysis (LTEA) Assay for Phosphatase and tensin (PTEN) using HepaRG (AID 2283523). The method in brief:
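HepaRG cells, 48 h after plating, exposed in duplicate for 48 h in serum-free induction medium to 8 half-log concentrations up to 100 uM (0.5% DMSO). PTEN mRNA by qRT-PCR, normalized to ACTB, GAPDH, POLR2A; bidirectional fit versus DMSO.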

Read-out in experiment [17]: solute carrier (SLC22A1), SLC22A1 (gene 6580)
Briefly: LTEA_HepaRG_SLC22A1: Life Technologies and Expression Analysis (LTEA) Assay for solute carrier (SLC22A1) using HepaRG (AID 2283524). The method in brief: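 Differentiated human HepaRG cells in serum-free induction medium, exposed 48 h in duplicate to 8-point half-log series from 100 µM top in 0.5% DMSO. SLC22A1 mRNA by TaqMan qRT-PCR normalized to ACTB, GAPDH, POLR2A; bidirectional fit versus DMSO.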

Read-out in experiment [18]: Pyruvate Dehydrogenase Kinase 4 (PDK4), PDK4 (gene 5166)
Briefly: LTEA_HepaRG_PDK4: Life Technologies and Expression Analysis (LTEA) Assay for Pyruvate Dehydrogenase Kinase 4 (PDK4) using HepaRG (AID 2283525). The method in brief: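 HepaRG cells plated 48 h, then switched to serum-free induction medium and exposed in duplicate for 48 h to 8 half-log concentrations from 100 uM in 0.5% DMSO. PDK4 mRNA measured by qRT-PCR, normalized to ACTB, GAPDH and POLR2A; bidirectional fit versus DMSO.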

Read-out in experiment [19]: NAD(P)H dehydrogenase [quinone] 1 (NQO1), NQO1 (gene 1728)
Briefly: LTEA_HepaRG_NQO1: Life Technologies and Expression Analysis (LTEA) Assay for NAD(P)H dehydrogenase [quinone] 1 (NQO1) using HepaRG (AID 2283526). The method in brief: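 Human HepaRG hepatic cells received chemicals for 48 h in serum-free induction medium with 0.5% DMSO, up to 100 uM. Expression was assessed by TaqMan qRT-PCR against housekeeping controls and fitted bidirectionally against DMSO.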

Calls of active or inactive are those of the source. Rule for the calls: active = hit-call score of the fitted dose curve at least 0.9, where 1 is the maximum; inactive = score below 0.9.

Nuclear factor NF-kappa-B p105 subunit (Homo sapiens), sequence (P19838 whole entry, looked up): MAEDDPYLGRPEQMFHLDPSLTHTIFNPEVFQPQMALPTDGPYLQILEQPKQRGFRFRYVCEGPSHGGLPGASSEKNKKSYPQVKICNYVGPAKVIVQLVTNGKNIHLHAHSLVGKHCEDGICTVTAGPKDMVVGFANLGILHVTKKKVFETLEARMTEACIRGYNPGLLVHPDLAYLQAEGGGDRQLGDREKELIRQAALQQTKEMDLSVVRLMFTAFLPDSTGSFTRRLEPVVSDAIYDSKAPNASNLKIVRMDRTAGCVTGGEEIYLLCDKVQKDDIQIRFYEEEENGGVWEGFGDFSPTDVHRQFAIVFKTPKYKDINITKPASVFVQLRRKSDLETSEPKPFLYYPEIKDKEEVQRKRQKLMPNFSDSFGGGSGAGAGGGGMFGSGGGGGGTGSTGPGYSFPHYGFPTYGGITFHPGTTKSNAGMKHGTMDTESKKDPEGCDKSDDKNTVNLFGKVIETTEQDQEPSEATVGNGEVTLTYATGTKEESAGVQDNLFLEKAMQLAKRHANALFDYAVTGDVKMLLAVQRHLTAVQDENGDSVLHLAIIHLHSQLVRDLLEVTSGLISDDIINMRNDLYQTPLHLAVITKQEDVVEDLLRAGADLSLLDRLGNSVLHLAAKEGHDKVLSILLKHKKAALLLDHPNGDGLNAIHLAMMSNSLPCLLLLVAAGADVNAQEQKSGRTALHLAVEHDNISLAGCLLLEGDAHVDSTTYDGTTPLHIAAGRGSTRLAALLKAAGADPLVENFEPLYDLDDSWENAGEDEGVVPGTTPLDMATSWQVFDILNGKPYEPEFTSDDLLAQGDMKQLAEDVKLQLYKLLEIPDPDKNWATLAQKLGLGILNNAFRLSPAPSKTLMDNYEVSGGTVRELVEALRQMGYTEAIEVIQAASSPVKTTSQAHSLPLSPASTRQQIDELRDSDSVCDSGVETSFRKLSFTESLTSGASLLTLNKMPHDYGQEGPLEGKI

As usually defined, the AC50 is the concentration at which the activity in the assay is half-maximal. Turning to `O=C(O)C(F)(F)C(F)(F)C(F)(F)C(F)(F)C(F)(F)C(F)(F)C(F)(F)C(F)(F)C(F)(F)F`, the AC50 in experiment [1] is 27.9 µM (active); in experiment [2] it was 71.7 µM (active); in [6] it was 50 µM (active); in experiment [7], 21.1 µM (active); in experiment [8], 89.2 µM (active); in experiment [9], 63.1 µM (active). Also, the AC50 in experiment [10] is 37.1 µM (active); in experiment [11] it was 22.8 µM (active); in [13] it was 12.1 µM (active); in experiment [15], 88.9 µM (active); in [16], 82.2 µM (active); in experiment [17] it was 41.2 µM (active). In addition, the AC50 in experiment [18] is 25.7 µM (active). For the same compound, the call in [3], in experiment [4], in experiment [5], in experiment [12], in experiment [14] and in [19] was inactive.

As for `Cc1cccc(C)c1N`, the result in [1], in experiment [2], in [3], in [4], in experiment [5] and in [6] was inactive. Also, the compound was classed as inactive in experiment [7], in experiment [8], in experiment [9], in experiment [10], in [11] and in experiment [12]. Moreover, the result in experiment [13], in [14], in [15], in experiment [16], in experiment [17] and in experiment [18] was inactive. Besides, in [19], the compound was classed as inactive.

As to `O=C(NC(=O)c1c(F)cccc1F)Nc1cc(Cl)c(OC(F)(F)C(F)F)c(Cl)c1`, the call in experiment [1], in experiment [2], in experiment [3], in [4], in experiment [5] and in [6] was inactive. Besides, the compound was called inactive in [8], in experiment [9], in experiment [10], in experiment [11], in experiment [12] and in experiment [13]. Moreover, the result in [14], in experiment [15], in experiment [16], in [17], in experiment [18] and in [19] was inactive. The AC50 in experiment [7] is 50 µM (active).

Take `NS(=O)(=O)C(F)(F)C(F)(F)C(F)(F)C(F)(F)C(F)(F)C(F)(F)C(F)(F)C(F)(F)F`: the AC50 in experiment [1] was 21.6 µM (active); in [2], 38.9 µM (active); in experiment [3], 30.2 µM (active); in [5], 23.4 µM (active); in experiment [6], 37.2 µM (active); in experiment [7], 15.8 µM (active). The AC50 in [8] was 70.8 µM (active); in experiment [9] it was 12.4 µM (active); in experiment [10] it was 33.9 µM (active); in experiment [11], 26.8 µM (active); in experiment [12], 50 µM (active); in experiment [13], 5.02 µM (active). The AC50 is 2.4 µM (active) in experiment [14]; 24.4 µM (active) in [15]; 26.2 µM (active) in [16]; 9.51 µM (active) in [17]; 12.8 µM (active) in [19]. The compound was classed as inactive in experiment [4] and in [18].
